Legend:
Assay in all cases: DAPPL (digital affinity profiling via proximity ligation, sequencing); 10 mM Tris-HCl pH 7.5, 50 mM NaCl, 1 mM DTT, 4% glycerol, room temperature, 30 min; GST-TFs on glutathione beads, 16-mer random dsDNA library, 0.1% formaldehyde crosslink after washing; high values mean tight binding
Details in all cases: protein: recombinant; tags: N-terminal GST; dsDNA, one strand shown
FLI1 = target: T1, FLI1 (Homo sapiens, UniProt Q01543 1-452)
T1 sequence: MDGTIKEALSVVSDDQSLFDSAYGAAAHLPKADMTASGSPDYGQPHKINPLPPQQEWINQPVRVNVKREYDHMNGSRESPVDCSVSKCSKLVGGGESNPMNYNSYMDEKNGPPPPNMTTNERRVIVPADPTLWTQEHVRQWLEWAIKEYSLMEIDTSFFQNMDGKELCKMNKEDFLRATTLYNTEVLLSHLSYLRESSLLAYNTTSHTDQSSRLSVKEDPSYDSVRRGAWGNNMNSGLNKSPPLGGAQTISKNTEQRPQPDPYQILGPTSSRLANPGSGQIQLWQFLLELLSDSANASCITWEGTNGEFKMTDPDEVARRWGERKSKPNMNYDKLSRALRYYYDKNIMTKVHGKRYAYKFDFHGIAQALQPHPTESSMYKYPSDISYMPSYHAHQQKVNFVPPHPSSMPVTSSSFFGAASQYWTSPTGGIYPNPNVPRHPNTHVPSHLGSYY
Method in brief: (§1)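 Human transcription factors carrying a GST fusion were produced in yeast, bound to glutathione beads, tagged with DNA barcodes and pooled together with a tag-only sample. Each pool was held with 200 nmole of a random double-stranded 16-mer DNA library in Tris/NaCl/DTT/glycerol buffer for 30 min at room temperature, then washed, crosslinked in 0.1% formaldehyde, proximity-ligated with BsaI/T4 ligase (1 h, 37 °C), PCR-amplified and sequenced on an Illumina NextSeq500. Binding signal is the read frequency of each hexamer for a given factor divided by its frequency in the tag-only sample.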

ELK1 = target: T2, ELK1 (Homo sapiens, UniProt P19419 1-428)
T2 sequence: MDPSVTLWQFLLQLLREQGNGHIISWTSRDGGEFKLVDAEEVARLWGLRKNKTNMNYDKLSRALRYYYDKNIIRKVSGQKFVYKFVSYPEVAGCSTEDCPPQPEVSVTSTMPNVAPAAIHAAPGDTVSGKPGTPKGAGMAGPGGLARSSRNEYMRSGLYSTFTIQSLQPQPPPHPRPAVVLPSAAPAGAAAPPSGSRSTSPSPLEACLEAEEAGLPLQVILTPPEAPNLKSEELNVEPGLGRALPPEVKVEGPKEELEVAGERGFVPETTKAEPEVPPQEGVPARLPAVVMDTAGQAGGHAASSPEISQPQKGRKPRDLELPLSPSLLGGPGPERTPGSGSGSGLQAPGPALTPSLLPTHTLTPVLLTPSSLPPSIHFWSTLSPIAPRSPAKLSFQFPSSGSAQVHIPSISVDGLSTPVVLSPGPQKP
Method in brief: as §1

ERG = target: T3, ERG (Homo sapiens, UniProt P11308 1-479)
T3 sequence: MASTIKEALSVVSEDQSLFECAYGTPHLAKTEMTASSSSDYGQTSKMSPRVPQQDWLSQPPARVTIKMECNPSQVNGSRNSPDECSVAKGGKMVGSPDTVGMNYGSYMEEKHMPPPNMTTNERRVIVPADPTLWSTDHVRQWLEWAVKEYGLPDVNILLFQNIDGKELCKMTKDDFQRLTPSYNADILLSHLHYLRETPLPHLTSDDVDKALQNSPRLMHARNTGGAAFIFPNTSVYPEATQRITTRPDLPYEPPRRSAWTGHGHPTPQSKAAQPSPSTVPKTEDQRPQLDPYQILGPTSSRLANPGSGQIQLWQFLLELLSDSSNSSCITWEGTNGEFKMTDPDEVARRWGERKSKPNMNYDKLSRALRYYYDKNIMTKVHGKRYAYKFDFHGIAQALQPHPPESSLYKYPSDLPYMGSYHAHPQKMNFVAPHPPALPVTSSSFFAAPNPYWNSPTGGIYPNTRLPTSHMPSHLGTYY
Method in brief: as §1

EHF = target: T4, EHF (Homo sapiens, UniProt Q9NZC4 1-300)
T4 sequence: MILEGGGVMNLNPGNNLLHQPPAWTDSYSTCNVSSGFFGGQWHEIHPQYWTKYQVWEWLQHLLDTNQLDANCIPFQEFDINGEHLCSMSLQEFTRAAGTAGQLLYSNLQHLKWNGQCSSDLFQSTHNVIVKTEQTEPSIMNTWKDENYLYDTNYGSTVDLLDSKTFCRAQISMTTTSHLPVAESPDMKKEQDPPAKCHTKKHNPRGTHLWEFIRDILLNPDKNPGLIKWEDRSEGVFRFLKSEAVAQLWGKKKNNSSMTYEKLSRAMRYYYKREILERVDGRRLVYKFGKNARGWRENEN
Method in brief: as §1

SPI1 = SPI1 (Homo sapiens, UniProt P17947 1-270)
Method in brief: as §1

SPIB = SPIB (Homo sapiens, UniProt Q01892 1-262)
Method in brief: as §1

ETV5 = ETV5 (Homo sapiens, UniProt P41161 1-510)
Method in brief: as §1

SPIC = target: T5, SPIC (Homo sapiens, UniProt Q8N5J4 1-248)
T5 sequence: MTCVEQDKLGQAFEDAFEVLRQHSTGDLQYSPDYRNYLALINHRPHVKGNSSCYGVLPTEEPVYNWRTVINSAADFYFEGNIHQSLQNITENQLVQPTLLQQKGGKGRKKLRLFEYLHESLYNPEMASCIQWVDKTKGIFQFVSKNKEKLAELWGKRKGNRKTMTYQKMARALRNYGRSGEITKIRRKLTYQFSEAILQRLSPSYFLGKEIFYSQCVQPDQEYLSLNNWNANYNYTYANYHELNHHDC
Method in brief: as §1

ELF4 = ELF4 (Homo sapiens, UniProt Q99607 1-663)
Method in brief: as §1

ELK4 = target: T6, ELK4 (Homo sapiens, UniProt P28324-2 1-405)
T6 sequence: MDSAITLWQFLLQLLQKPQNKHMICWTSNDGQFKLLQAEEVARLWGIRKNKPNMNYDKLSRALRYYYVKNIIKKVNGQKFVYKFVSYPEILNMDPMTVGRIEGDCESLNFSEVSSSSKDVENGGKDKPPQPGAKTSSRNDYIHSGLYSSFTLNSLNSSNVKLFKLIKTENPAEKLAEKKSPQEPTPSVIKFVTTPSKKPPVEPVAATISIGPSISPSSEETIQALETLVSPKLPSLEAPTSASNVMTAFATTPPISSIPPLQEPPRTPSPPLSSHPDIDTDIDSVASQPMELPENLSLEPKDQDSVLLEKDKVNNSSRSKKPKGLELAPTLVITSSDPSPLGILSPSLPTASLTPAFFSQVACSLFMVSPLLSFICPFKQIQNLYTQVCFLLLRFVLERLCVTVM
Method in brief: as §1

ETV2 = target: T7, ETV2 (Homo sapiens, UniProt O00321 1-342)
T7 sequence: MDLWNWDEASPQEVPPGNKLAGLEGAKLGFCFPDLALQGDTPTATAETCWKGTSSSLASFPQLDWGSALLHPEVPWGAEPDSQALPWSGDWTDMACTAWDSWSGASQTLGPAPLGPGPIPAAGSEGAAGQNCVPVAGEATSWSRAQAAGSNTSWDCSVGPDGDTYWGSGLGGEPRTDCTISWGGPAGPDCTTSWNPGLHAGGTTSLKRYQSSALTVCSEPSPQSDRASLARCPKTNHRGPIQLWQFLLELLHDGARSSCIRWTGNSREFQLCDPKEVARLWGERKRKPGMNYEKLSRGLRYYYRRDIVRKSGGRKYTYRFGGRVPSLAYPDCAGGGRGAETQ
Method in brief: as §1

ELF3 = target: T8, ELF3 (Homo sapiens, UniProt P78545 1-371)
T8 sequence: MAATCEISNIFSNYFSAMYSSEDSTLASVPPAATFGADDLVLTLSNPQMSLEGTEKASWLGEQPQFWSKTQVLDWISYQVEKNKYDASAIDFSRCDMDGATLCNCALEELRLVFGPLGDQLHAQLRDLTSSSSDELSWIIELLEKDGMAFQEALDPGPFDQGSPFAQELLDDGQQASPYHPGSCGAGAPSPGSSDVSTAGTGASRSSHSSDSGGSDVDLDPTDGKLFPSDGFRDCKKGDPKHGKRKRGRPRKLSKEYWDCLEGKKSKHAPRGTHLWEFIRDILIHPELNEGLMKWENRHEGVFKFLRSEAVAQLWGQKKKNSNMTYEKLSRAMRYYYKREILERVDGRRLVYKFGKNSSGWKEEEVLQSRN
Method in brief: as §1

ETV1 = ETV1 (Homo sapiens, UniProt P50549 1-477)
Method in brief: as §1

GABPA = target: T9, GABPA (Homo sapiens, UniProt Q06546 1-454)
T9 sequence: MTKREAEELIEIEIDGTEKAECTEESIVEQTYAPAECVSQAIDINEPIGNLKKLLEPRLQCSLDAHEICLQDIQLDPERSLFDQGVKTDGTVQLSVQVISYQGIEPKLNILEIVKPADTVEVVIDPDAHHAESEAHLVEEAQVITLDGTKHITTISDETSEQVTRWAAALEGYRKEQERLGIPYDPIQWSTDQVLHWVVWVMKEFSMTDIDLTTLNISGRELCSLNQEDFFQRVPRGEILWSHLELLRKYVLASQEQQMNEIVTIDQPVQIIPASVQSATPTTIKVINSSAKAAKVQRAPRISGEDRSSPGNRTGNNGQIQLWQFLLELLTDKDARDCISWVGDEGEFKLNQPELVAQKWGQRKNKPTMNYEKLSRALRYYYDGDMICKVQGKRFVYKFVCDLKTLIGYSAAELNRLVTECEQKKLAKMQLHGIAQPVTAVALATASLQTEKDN
Method in brief: as §1

ELF1 = ELF1 (Homo sapiens, UniProt P32519 1-619)
Method in brief: as §1

ELK3 = target: T10, ELK3 (Homo sapiens, UniProt P41970 1-407)
T10 sequence: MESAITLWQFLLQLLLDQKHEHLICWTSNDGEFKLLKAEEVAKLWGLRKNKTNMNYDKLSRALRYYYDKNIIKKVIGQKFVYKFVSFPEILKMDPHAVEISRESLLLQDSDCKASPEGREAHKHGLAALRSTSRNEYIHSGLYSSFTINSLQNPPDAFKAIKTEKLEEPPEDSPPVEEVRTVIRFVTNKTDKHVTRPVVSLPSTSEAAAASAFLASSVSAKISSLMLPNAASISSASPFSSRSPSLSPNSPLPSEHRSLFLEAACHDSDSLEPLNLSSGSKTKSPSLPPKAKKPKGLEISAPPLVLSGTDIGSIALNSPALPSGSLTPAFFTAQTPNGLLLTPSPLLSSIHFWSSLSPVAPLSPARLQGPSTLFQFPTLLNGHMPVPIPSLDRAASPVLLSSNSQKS
Method in brief: as §1

FEV = target: T11, FEV (Homo sapiens, UniProt Q99581 1-238)
T11 sequence: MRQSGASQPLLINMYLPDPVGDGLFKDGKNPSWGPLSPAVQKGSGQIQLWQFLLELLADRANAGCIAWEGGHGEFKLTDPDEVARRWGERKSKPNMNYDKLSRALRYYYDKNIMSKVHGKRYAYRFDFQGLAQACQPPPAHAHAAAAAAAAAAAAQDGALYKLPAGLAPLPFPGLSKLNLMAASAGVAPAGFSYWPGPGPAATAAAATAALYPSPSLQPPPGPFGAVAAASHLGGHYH
Method in brief: as §1

Chain of ETV5 (P41161 whole entry): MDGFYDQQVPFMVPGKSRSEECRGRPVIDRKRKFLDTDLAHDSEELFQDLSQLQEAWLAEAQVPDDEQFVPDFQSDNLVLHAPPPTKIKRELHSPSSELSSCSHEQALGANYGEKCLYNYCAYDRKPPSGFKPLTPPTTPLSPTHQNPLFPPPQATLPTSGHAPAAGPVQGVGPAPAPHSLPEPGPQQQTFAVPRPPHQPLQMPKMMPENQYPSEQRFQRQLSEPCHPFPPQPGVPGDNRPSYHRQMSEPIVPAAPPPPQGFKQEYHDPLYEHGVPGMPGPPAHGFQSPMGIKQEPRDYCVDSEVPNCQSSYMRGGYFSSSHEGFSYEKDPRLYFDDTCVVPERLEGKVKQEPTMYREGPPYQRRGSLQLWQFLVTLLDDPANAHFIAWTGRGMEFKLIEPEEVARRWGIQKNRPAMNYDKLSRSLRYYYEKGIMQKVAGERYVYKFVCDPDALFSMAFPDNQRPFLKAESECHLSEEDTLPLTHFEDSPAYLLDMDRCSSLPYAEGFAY
Chain of ELF4 (Q99607 whole entry): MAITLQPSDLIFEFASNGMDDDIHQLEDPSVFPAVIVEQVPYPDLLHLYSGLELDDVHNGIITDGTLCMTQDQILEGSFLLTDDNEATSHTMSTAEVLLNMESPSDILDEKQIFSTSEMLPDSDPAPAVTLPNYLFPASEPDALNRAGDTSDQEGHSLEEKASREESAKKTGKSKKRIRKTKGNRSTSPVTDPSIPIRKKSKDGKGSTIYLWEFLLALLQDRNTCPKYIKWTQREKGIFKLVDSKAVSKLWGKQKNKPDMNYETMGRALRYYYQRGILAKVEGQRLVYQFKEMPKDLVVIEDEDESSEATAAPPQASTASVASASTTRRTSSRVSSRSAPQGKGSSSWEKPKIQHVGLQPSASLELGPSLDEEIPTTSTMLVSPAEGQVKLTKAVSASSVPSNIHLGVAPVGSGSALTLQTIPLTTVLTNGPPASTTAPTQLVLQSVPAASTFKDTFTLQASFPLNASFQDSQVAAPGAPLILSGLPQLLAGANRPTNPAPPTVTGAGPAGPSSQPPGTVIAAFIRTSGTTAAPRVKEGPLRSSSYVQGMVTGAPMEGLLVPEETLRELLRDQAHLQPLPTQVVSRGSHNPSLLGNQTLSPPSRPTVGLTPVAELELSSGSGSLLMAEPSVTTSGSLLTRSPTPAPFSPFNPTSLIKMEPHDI
Chain of ELF1 (P32519 whole entry): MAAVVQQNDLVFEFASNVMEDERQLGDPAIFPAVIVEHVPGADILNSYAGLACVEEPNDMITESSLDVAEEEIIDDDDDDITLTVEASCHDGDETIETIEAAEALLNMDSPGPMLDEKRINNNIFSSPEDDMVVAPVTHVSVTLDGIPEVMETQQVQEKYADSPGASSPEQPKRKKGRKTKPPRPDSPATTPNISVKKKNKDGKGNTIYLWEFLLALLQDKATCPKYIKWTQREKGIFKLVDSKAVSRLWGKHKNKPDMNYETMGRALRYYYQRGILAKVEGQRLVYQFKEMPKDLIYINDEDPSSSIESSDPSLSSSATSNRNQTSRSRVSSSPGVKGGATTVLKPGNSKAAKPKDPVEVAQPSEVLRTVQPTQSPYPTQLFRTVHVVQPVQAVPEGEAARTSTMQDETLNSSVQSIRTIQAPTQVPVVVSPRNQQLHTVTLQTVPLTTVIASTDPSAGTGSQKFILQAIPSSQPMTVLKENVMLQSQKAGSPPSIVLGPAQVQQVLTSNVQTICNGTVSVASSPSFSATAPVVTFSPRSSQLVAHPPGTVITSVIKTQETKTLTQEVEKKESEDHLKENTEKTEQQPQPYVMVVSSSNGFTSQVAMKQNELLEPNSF
Chain of SPIB (Q01892 whole entry): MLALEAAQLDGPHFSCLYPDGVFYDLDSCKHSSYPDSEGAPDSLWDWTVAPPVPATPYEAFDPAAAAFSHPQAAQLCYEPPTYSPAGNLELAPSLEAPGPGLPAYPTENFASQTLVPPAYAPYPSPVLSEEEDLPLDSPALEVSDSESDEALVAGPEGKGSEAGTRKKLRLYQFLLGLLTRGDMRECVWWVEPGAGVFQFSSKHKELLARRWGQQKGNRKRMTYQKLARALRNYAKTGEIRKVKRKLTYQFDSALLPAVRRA
Chain of ETV1 (P50549 whole entry): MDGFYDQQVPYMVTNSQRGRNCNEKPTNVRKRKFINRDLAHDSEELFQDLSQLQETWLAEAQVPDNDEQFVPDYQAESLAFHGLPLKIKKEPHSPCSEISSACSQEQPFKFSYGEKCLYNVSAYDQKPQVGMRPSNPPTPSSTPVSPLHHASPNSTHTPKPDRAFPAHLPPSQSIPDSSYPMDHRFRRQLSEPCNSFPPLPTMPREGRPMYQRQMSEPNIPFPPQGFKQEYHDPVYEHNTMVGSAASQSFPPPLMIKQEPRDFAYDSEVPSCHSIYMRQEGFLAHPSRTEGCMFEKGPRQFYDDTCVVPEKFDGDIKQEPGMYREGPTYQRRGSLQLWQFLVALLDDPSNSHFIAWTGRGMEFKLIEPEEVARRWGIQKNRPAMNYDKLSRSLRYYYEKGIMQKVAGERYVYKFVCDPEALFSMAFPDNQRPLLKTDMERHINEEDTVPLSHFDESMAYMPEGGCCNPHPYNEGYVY

## ATAGGT
FLI1
  binding signal: 1.08 fold enrichment (6-mer frequency, TF over GST control)
ELK1
  binding signal: 1.01 fold enrichment (6-mer frequency, TF over GST control)
ERG
  binding signal: 1.01 fold enrichment (6-mer frequency, TF over GST control)
EHF
  binding signal: 1.04 fold enrichment (6-mer frequency, TF over GST control)
SPI1
  binding signal: 1.01 fold enrichment (6-mer frequency, TF over GST control)
SPIB
  binding signal: 1.04 fold enrichment (6-mer frequency, TF over GST control)
ETV5
  binding signal: 1.08 fold enrichment (6-mer frequency, TF over GST control)
SPIC
  binding signal: 1.01 fold enrichment (6-mer frequency, TF over GST control)
ELF4
  binding signal: 1.01 fold enrichment (6-mer frequency, TF over GST control)
ELK4
  binding signal: 1.02 fold enrichment (6-mer frequency, TF over GST control)
ETV2
  binding signal: 1.11 fold enrichment (6-mer frequency, TF over GST control)
ELF3
  binding signal: 1.11 fold enrichment (6-mer frequency, TF over GST control)
ETV1
  binding signal: 1.03 fold enrichment (6-mer frequency, TF over GST control)

## TGTGTT
FLI1
  binding signal: 1.19 fold enrichment (6-mer frequency, TF over GST control)
ELK1
  binding signal: 1.1 fold enrichment (6-mer frequency, TF over GST control)
GABPA
  binding signal: 1.06 fold enrichment (6-mer frequency, TF over GST control)
ERG
  binding signal: 1.03 fold enrichment (6-mer frequency, TF over GST control)
ELF1
  binding signal: 1.03 fold enrichment (6-mer frequency, TF over GST control)
EHF
  binding signal: 1.09 fold enrichment (6-mer frequency, TF over GST control)
ELK3
  binding signal: 1.26 fold enrichment (6-mer frequency, TF over GST control)
FEV
  binding signal: 1.06 fold enrichment (6-mer frequency, TF over GST control)
ETV5
  binding signal: 1.06 fold enrichment (6-mer frequency, TF over GST control)
SPIC
  binding signal: 1.02 fold enrichment (6-mer frequency, TF over GST control)
ELF4
  binding signal: 1.16 fold enrichment (6-mer frequency, TF over GST control)
ELK4
  binding signal: 1.07 fold enrichment (6-mer frequency, TF over GST control)
ETV2
  binding signal: 1.19 fold enrichment (6-mer frequency, TF over GST control)
ELF3
  binding signal: 1.08 fold enrichment (6-mer frequency, TF over GST control)

## GCGTTT
FLI1
  binding signal: 1.1 fold enrichment (6-mer frequency, TF over GST control)
ELK1
  binding signal: 1.04 fold enrichment (6-mer frequency, TF over GST control)
GABPA
  binding signal: 1.11 fold enrichment (6-mer frequency, TF over GST control)
ERG
  binding signal: 1.14 fold enrichment (6-mer frequency, TF over GST control)
ELF1
  binding signal: 1.08 fold enrichment (6-mer frequency, TF over GST control)
EHF
  binding signal: 1.14 fold enrichment (6-mer frequency, TF over GST control)
SPI1
  binding signal: 1.05 fold enrichment (6-mer frequency, TF over GST control)
SPIB
  binding signal: 1.13 fold enrichment (6-mer frequency, TF over GST control)
ELK3
  binding signal: 1.2 fold enrichment (6-mer frequency, TF over GST control)
FEV
  binding signal: 1.18 fold enrichment (6-mer frequency, TF over GST control)
ETV5
  binding signal: 1.09 fold enrichment (6-mer frequency, TF over GST control)
SPIC
  binding signal: 1.15 fold enrichment (6-mer frequency, TF over GST control)
ELF4
  binding signal: 1.13 fold enrichment (6-mer frequency, TF over GST control)
ELK4
  binding signal: 1.16 fold enrichment (6-mer frequency, TF over GST control)
ETV2
  binding signal: 1.11 fold enrichment (6-mer frequency, TF over GST control)
ELF3
  binding signal: 1.15 fold enrichment (6-mer frequency, TF over GST control)

Source: article PMC7862700, “An all-to-all approach to the identification of sequence-specific readers for epigenetic DNA modifications on cytosine”
